Reference: PubChem BioAssay AID1851 (National Center for Advancing Translational Sciences (NCATS), 2009)
“And” between values parts separate entries of the source, which are not always exact repeats. Equal values may be shown once. Out of some 16,000 compounds screened, about 4,000 (25%) were called active. Not shown: some 26% with an inconclusive outcome. The call rests on the fitted dose curve; in most records, active means well fitted curve in the direction sought with a large enough effect; inconclusive means small, poorly fitted or top-dose-only effect, or effect the other way; inactive means no such curve, though single readings can be large or run the other way. Not all results are given here. Some compounds were tested as several samples or in several runs, with calls that do not always agree.

target: Cytochrome P450 2C9 (Homo sapiens) (UniProt P11712); experiment: Cytochrome panel assay with activity outcomes; settings: recombinant CYP, pro-luciferin dealkylation, luminescence, p450-cyp2c9; series mostly up to 57.1 µM
On the % scale 0 is the no-effect control and ±100 the full control effect.

Cytochrome P450 2C9 (Homo sapiens), sequence (P11712 whole entry, looked up): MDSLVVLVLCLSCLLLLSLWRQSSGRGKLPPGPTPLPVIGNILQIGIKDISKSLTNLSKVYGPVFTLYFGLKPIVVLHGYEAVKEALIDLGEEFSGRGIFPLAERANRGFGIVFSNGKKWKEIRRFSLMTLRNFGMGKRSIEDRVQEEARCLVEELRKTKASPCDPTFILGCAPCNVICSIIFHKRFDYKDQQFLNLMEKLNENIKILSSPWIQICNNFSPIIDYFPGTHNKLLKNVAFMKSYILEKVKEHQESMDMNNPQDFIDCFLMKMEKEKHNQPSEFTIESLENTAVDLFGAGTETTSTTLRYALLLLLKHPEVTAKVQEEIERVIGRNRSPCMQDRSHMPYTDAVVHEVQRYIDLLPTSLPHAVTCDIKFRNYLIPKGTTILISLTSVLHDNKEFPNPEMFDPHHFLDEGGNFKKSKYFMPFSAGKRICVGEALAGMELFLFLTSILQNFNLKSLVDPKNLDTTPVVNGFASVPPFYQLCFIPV

activity, negative = inhibition, inactive:
COc1ccc(COC(=O)N/N=C2/C[C@@H](O)[C@@H](O)[C@@H]3[C@@H]4C(=O)N(c5cccc(Oc6ccccc6)c5)C(=O)[C@H]4CC[C@@H]23)cc1 -7.36% [at 11.4 µM]
N#Cc1cccc(-c2cncnc2NCc2cccnc2)c1 6.75% [at 2.29 µM]
C[C@H](O/N=C1/[C@H]2O[C@@H]2[C@@H](O)[C@H]2[C@H]1CCn1c(=O)n(-c3ccccc3)c(=O)n12)c1cn([C@H](CO)Cc2ccccc2)nn1 -5.06% [at 11.4 µM] and -0.376% [at 11.4 µM]
CCOC(=O)N/N=C1/C[C@@H](O)[C@@H](O)[C@@H]2[C@@H]3C(=O)N(Cc4ccc5c(c4)OCO5)C(=O)[C@H]3CC[C@H]12 -5.83% [at 11.4 µM]
CCCNC(=O)OC[C@@H]1O[C@H](CCO/N=C(\C)CCN2CCCc3nc(C)c(C)cc32)C=C[C@@H]1Oc1ccc(OC)cc1 -26.6% [at 11.4 µM]
CC(=O)Nc1ccc2c(c1)C(=Nc1ccc(C(=O)O)cc1)c1ccccc1-2 16.5% [at 11.4 µM]
O=C(Nc1cccc(Cl)c1)Nn1cnnc1 8% [at 11.4 µM]
C/C(CCN1CCc2nc(-c3ccccc3)c(-c3ccccc3)cc2C1)=N\O[C@@H](C)c1cn([C@H](CO)Cc2ccccc2)nn1 -23.3% [at 11.4 µM]
CNc1nc(-c2ccoc2)nc2ccccc12 13% [at 2.29 µM]
COC(=O)C/C=C\[C@@H](C)[C@@H](/C=N\O[C@@H](C)CN1CCCc2nc(C)c(C)cc21)OC -19.3% [at 11.4 µM]
C[C@@H](c1ccccc1)N1C(=O)[C@H]2[C@H]3[C@H](O)[C@H](O)C/C(=N/OCc4ccccc4)[C@@H]3CC[C@@H]2C1=O -23.4% [at 11.4 µM]
NCC(=O)Nc1ccc(Cl)cc1C(=O)c1ccc[nH]1 -20.4% [at 11.4 µM]
CO[C@H]1COC(=O)[C@@H](CCSC)NC(=O)C/C=C\[C@@H](C)[C@H](OC)COC(=O)[C@@H](OCc2ccccc2)/C=C\[C@@H]1C 19.4% [at 11.4 µM]
Cc1ccccc1-c1nccc(NCc2cccs2)n1 -17.9% [at 2.29 µM]
Cc1cccc(C)c1OC[C@H](C)N -2.67% [at 25.6 µM]
Cc1c(N2CCCC2)cc2c(c1NC(=O)c1ccccc1Cl)C(C)(C)CC2(C)C -14.9% [at 11.4 µM]
CN1CCN(CCCBr)CC1 18% [at 11.4 µM]
CCN1C(=O)[C@H]2[C@@H]3[C@H](O)[C@H](O)CC(=O)[C@H]3CC[C@H]2C1=O 17.2% [at 11.4 µM] and 0.779% [at 11.4 µM]
CO/N=C(\C)CCN1CCCc2nc(C)c(C)cc21 -0.836% [at 11.4 µM]

AC50, inactive:
CCCN(CCC)S(=O)(=O)c1ccc(C(=O)O)cc1
CCCCCCN(CCCCCC)C(=O)Cc1c(-c2ccc(Cl)cc2)[nH]c2ccc(Cl)cc12
O=S(=O)(c1ccc(F)cc1)N1CCCC(CO)C1 (stereo unspecified)
CN(C/C=C\c1ccccc1)Cc1cccc2ccccc12
CC(=O)NC(NC(C)=O)c1ccc(Br)cc1
N[C@@H](C(=O)O)c1ccc(C(=O)O)cc1
CCC[C@@H]1O[C@@H]2C[C@@H]3[C@H]4CCC5=CC(=O)C=C[C@@]5(C)[C@H]4[C@H](O)C[C@@]3(C)[C@@]2(C(=O)CO)O1
CCNc1ncc2nc(CCc3ccccc3)c(=O)n(Cc3ccc(F)cc3)c2n1
CNC[C@H](O)[C@H](O)[C@H](O)[C@H](O)CO
Cc1cc(NC(=O)C2C3C(=O)N(Cc4ccc(Cl)cc4)C(C(=O)NC(C)(C)C)C34C=CC2(C)O4)no1 (stereo unspecified)
CCNc1ncc2nc(C)c(=O)n(C)c2n1
N[C@@H](CS(=O)O)C(=O)O
O=C(Nc1cnc2ccccc2c1)c1cccc(-n2cnnn2)c1
CN(C)CC[C@H](c1ccc(Cl)cc1)c1ccccn1
COc1ccc(C[C@@](C)(N)C(=O)O)cc1OC
COc1ccc(-c2nc3cnc(N4CCN(C)CC4)nc3n(Cc3ccc(F)cc3)c2=O)cc1
CC(C)CN(C)c1nc(N)c(C(=O)N=C(N)N)nc1Cl
Cc1noc(C)c1C(=O)N1CCC2(CCCN(c3ccncc3)C2)CC1
COc1cc(C(=O)N2CCC(NC(=O)C(Cc3ccc(C(C)C)cc3)NC(C)=O)CC2)cc(OC)c1OC (stereo unspecified)
S=C(Nc1ccccc1)N1CCCCC1
NCCOB(c1ccccc1)c1ccccc1
CCOC(=O)[C@H](CCc1ccccc1)N[C@@H](C)C(=O)N1CCC[C@H]1C(=O)O
Cc1nn(Cc2ccc([N+](=O)[O-])cc2)c(=O)n1-c1cccc(F)c1
Cc1ccccc1OCC(=O)NC(=S)Nc1ccc(Br)c(C)n1
CN1[C@@H]2CC[C@H]1CC(OC(=O)c1c[nH]c3ccccc13)C2 (stereo partly specified)
CC(=O)OCC(=O)[C@@]1(O)CC[C@@H]2[C@H]3CCC4=CC(=O)C=C[C@]4(C)[C@]3(F)[C@@H](O)C[C@@]21C
O=C(O)c1cccnc1Nc1cccc(C(F)(F)F)c1
CSc1c(-c2ccccc2)nc2ccccc2c1C(=O)O
C=CCN=C1CC(C)(C)CC(=O)/C1=C(\O)c1ccccc1

AC50, 12.6 µM (active) and inactive:
CC(C)N(CCC(=O)c1ccc2ccccc2c1)Cc1ccccc1

AC50, active:
CCOC(=O)c1ccc(N/C(=N\S(=O)(=O)c2ccccc2C)c2ccccc2)cc1 3.98 µM
Cc1ccc(SCCCn2cnc3ccccc3c2=O)cc1 12.6 µM
CC1=C/C(=C(/c2ccc(O)c(C)c2)c2ccccc2C(=O)O)C=CC1=O 0.01 µM
COc1cccc(Cn2c(=O)c(-c3ccc(F)cc3)nc3cnc(N4CCNCC4)nc32)c1 15.8 µM
O=C(O)Cc1cc(I)c(Oc2ccc(O)c(I)c2)c(I)c1 5.01 µM
COc1ccc(NC(=O)CSc2nnc(Cc3cccn3C)n2CCc2ccccc2)c(OC)c1 11.2 µM
COc1ccc2nc(N3C(=O)CC(Cc4ccc(Cl)cc4)C3=O)sc2c1 (stereo unspecified) 12.6 µM
CCCC[C@@H]1C[C@H]1C(NC(=O)c1ccco1)c1ccc(-c2ccccc2)cc1 (stereo partly specified) 3.16 µM
N#CC1=C(SCC(N)=O)NC2=C(C(=O)c3ccccc32)C1c1ccc(Cl)cc1 (stereo unspecified) 6.31 µM
COCC(=O)Oc1c(S(=O)(=O)c2ccc(C)cc2)c(C)nn1-c1ccccc1 1.78 µM
COC(=O)N1CCC2(CCCN(c3ccc(-c4ccccc4)cc3)C2)CC1 15.8 µM
CCOc1ccc(-c2cc(CCCC(=O)Nc3cc(OC)ccc3OC)no2)cc1 2.24 µM
Cc1c(Cl)cccc1NC(=O)CN1CCC(C(O)(c2ccccc2)c2ccccc2)CC1 2 µM
COC(=O)CN(c1ccc(OC)cc1)S(=O)(=O)c1c(C)noc1C 11.2 µM
COC(=O)[C@@]1(Cc2ccccc2)[C@H]2c3cc(C(=O)N4CCCC4)n(Cc4cccc5ccccc45)c3C[C@H]2CN1C(=O)c1ccccc1 0.251 µM
COc1ccc(CNn2c(C)nc3ccccc3c2=O)cc1 5.62 µM
COc1ccccc1C(=O)N/C(=C/c1ccc(Br)cc1)C(=O)NCC(=O)O 15.8 µM
CCCC[C@@H]1C[C@H]1C(NC(=O)c1cccs1)c1ccc(C(F)(F)F)cc1 (stereo partly specified) 1.58 µM
CC1CCN(C(NC(=O)c2ccco2)C(=O)c2ccccc2)CC1 (stereo unspecified) 2.51 µM
Cc1ccccc1-c1nc(-c2ccc(NC(=O)c3cccs3)cc2)no1 12.6 µM
O=C(COc1ccc(Br)cc1)N1CCC(c2ccccc2)C1 (stereo unspecified) 14.1 µM
CC(=O)N1CCN(c2nc(C)nc3sc4c(c23)CCC(C)C4)CC1 (stereo unspecified) 14.1 µM
COc1ccc(CC(=O)Nc2cccc(-c3nnc(-c4ccco4)o3)c2)cc1 0.316 µM
NNC(=O)CNC(c1ccccc1)c1cc(Br)ccc1NC(=O)c1ccccc1Br (stereo unspecified) 3.16 µM
Cc1cccc(Nc2ccccc2C(=O)O)c1C 7.94 µM
O=C1C=C(Nc2ccc(Cl)cc2)CC(c2ccc(Cl)cc2)C1 (stereo unspecified) 10 µM
COCCNC(=O)c1onc(CSc2ccc(Cl)cc2)c1C(=O)O 5.01 µM
O=C(NCc1ccccc1)C12CN(Cc3ccccc3)CC1C(c1cccc([N+](=O)[O-])c1)=NO2 (stereo unspecified) 7.94 µM
O=C(NCC1CCCO1)c1nn2c(c1Cl)NC(c1ccc(F)cc1)CC2C(F)(F)F (stereo unspecified) 25.1 µM
COC(=O)c1c(-c2cc(OC)c(OC)c(OC)c2)c2ccnc(OCc3ncccn3)c2c(=O)n1Cc1ccnc(C)c1 12.6 µM
CNC(=O)c1ccc(-c2sc3nc(N4CCOCC4)c4c(c3c2N)CC(C)(C)OC4)o1 4.47 µM
O=C(NCCC1=CCCCC1)C1CCCN(c2nc3ccccc3o2)C1 (stereo unspecified) 3.55 µM
